Laboratory results reported in paper PMC4336329 (PLoS ONE, 2015).
Screen size: about 310,000 compounds; about 14,000 (4.5%) showed an effect of 50% or more. The effect is printed as a negative number. This is one part of a sample in which strong results are shown more often than they occur. *1 amine or outer side, *2 acyl side, *3 side chain or, on linkers, in order; H or OH if unused. Where a SMILES comes first, the peptide text is derived from it. Bridges are numbered along the chain shown (N, C = ends). [ ]: non-standard residue; d: D form. ξ: configuration not given here. hSer(Ph(2-I,4-NO2,6-CO)) = O=C([C@H](CCOc1c(I)cc([N+](=O)[O-])cc1C(=O)[*:3])N[*:1])[*:2]; ξD = NC(CC(=O)O)C(=O)O

biological target: human ether-à-go-go-related gene (hERG) potassium channel (human, UniProt Q12809); experiment: primary screen, population patch clamp on CHO cells stably expressing hERG; higher = less effect of the substance
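Further: peak tail current of the secondary pulse compared with the same well before compound.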

Sequence of human ether-à-go-go-related gene (hERG) potassium channel (Q12809 whole entry, looked up): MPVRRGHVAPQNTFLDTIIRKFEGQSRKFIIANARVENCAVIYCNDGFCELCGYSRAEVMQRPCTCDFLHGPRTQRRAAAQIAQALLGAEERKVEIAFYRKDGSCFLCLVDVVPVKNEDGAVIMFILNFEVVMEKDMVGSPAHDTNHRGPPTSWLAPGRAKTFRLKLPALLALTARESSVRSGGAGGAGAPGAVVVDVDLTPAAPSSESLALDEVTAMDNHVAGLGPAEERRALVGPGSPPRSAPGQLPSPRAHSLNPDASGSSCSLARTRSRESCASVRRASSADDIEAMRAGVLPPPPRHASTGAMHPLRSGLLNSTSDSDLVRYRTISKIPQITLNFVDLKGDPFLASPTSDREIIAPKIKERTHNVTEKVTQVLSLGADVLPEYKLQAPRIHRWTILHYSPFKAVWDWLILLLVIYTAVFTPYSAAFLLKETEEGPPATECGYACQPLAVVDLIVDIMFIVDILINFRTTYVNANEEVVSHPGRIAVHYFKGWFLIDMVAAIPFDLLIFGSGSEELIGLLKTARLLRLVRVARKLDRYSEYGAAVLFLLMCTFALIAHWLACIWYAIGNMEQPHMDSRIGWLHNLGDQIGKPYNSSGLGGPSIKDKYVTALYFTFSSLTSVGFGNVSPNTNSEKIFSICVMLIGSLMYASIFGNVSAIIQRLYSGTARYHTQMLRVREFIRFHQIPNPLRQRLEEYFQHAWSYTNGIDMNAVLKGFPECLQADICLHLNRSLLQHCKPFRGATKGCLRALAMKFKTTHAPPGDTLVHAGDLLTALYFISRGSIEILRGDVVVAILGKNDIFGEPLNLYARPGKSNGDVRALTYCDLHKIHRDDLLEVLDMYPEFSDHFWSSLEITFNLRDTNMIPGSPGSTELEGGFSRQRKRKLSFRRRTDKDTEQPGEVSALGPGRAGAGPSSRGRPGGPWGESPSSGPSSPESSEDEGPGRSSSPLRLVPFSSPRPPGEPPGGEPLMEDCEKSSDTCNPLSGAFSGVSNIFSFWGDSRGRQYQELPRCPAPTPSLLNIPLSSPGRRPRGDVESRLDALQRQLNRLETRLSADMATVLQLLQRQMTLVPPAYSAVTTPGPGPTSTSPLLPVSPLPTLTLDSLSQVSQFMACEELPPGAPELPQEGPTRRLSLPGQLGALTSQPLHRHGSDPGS

Structure (SMILES)	hERG current change (%, negative = inhibition) at 10uM [%]
Cc1ccc(NC(=O)CSc2nnc(Cc3ccccc3)c(=O)[nH]2)c(C)c1	-51.4
Cc1ccc(NC(=O)CN2CCN(Cc3ccccc3)CC2)cc1Cl	-46
O=C(OC(C(=O)NCc1cccs1)c1ccccc1F)c1ccco1 (stereo not shown)	20.5
O=C(O)C(=O)O.c1ccc(CNc2nc(CN3CCOCC3)nc3scc(-c4ccccc4)c23)cc1	-20.6
O=C(Nc1ccc2c(c1)OCO2)C1CCCN(S(=O)(=O)c2cccs2)C1 (stereo not shown)	10.7
C[C@@H]1NC(=O)[C@H](CC(N)=O)NC(=O)c2cc([N+](=O)[O-])cc(I)c2OCC[C@@H](C(=O)NC(CC(=O)O)C(N)=O)NC1=O (stereo partly shown) (NA[hSer(Ph(2-I,4-NO2,6-CO))][ξD]-NH2; lactam N-3)	6.03
Cc1noc(C)c1COc1ccc(C(=O)N(C)CCOc2ccccc2)cc1	-26.2
CCOCCOC(=O)c1[nH]c2c(c1C)C(=O)CC(c1ccccc1)C2 (stereo not shown)	7.35
CCC(=O)c1ccc(OCC(O)CNC2CCCC2)cc1 (stereo not shown)	2.52
CN1CCN(c2ccc(S(=O)(=O)N3CCCCC3)cc2NC(=O)COc2ccc(F)cc2)CC1	-75.2
CCOc1ccc2oc(C(=O)NC(C)(C)CC)c(C)c2c1	-3
COc1ccc(C(=O)Nc2ccc(CN3CCCCC3)cc2)cc1	-40.3
Cc1cccc(-n2c(SCc3cc(=O)n4ccsc4n3)nc3ccccc3c2=O)c1	-5.76
CSc1ccccc1OCc1cc(C(=O)N2CCSCC2)no1	0.366
CCOc1cc(/C=C2/N=C(c3ccc4c(c3)OCO4)OC2=O)ccc1OC(C)=O	9.87
Cc1ccc(C(=O)OCC(=O)Nc2cccc(S(=O)(=O)NC3=NCCCCC3)c2)c(C)c1	-15.4
O=C(COc1ccc(Br)cc1)NCc1ccccn1	-8.53
COc1ccc2nc3oc(C(=O)NC4CCN(Cc5ccccc5)CC4)cc3cc2c1	-67.1
CCOCCCNC(=O)c1cc(-c2ccc(Br)s2)nc2ccccc12	15
Cc1ccc(OCCn2ccnc2)c([N+](=O)[O-])c1	-4.29
CCn1cc(C(=O)NCCCN2CCCC(C)C2)c(=O)c2cc(S(=O)(=O)N3CCc4ccccc4C3)ccc21 (stereo not shown)	-75.7
Cc1ccc(NC(=O)OCCNC(=O)c2ccncc2)cc1	8.86
O=c1cc(-c2ccccc2)cc(-c2ccccc2)n1CCCO	-31.9

Structure (SMILES)	hERG current change (%, negative = inhibition) at 10uM [%]
CCOc1ccc(-c2cc(C)[n+](CCN3CCOCC3)c(-c3ccc(OCC)cc3)c2)cc1.[O-][Cl+3]([O-])([O-])[O-]	-41.4
CN(C)S(=O)(=O)c1ccc(N2CCCC2)c(C(=O)NNC(=O)COc2ccccc2Cl)c1	-30.3
CCC(=O)/C=C1/Sc2ccccc2N1CC	7.66
CN1CCN(C(=O)C2=C[C@@H](c3coc4ccccc4c3=O)C[C@@H](OCCCCO)O2)CC1	0.749
O=C(COC(=O)COc1cccc(C(F)(F)F)c1)NC(=O)NC1CCCCC1	-1.9
C#CCNC(=O)C1=C[C@@H](c2ccc(C(F)(F)F)cc2)C[C@@H](OCCCCO)O1	-53.8
Cc1ccc(CNC(=O)CN2CCN(Cc3ccc(Cl)cc3)C2=O)cc1	-20.9
O=C(O)c1ccccc1NS(=O)(=O)c1ccc2c3c(cccc13)C(=O)N2	16.1
CN1C2CCC1CC(OC(=O)c1c[nH]c3ccccc13)C2.Cl (stereo not shown)	-40.2
C=CCn1c(SCC(=O)C(C)(C)C)nnc1-c1cccs1	-14.3
O=C(COc1ccc(Br)cc1)N(Cc1cccs1)C1CCS(=O)(=O)C1 (stereo not shown)	-51.7
N#Cc1cc(Sc2ccccn2)c([N+](=O)[O-])cc1C#N	-18.9
CC(=O)N1CCc2c(sc(NC(=O)CS(=O)(=O)c3ccc(F)cc3)c2C(N)=O)C1	15.7
CN1CCC(N(C)C(=O)c2ccccc2Nc2ccc(SC(F)F)cc2)CC1	-62.2
O=C(NCCCN1CCOCC1)c1ccc(CS(=O)(=O)Cc2ccc(Cl)cc2)o1	4.4
COc1ccc(-c2nnc(SC(C(=O)c3c[nH]c4ccccc34)c3ccccc3)n2N)cc1OC (stereo not shown)	2.03
CCN(CC)c1ccc(-n2c(C)cc(C=O)c2C)cc1	6.33
CCO[C@@H]1OC(C(N)=O)=C[C@H](c2cn(C(C)=O)c3ccccc23)[C@H]1CCCO	6.45
CCc1sc(C(=O)N2CCN(c3ccc(F)cc3)CC2)cc1C	-16.3
COc1ccc(C(=O)N2C(=S)NC(=O)/C2=C\c2ccc(C)cc2)cc1	-2.42
O=C(O)c1ccc(NC(=S)NC(=O)c2ccc(-c3ccccc3)cc2)cc1	19.4
CC(=O)c1ccc(N2CCN(C(=O)CN3C(=O)NC4(CCCCC4)C3=O)CC2)c(F)c1	0.416
O=C(NN1C(=O)c2ccccc2NC1c1ccc([N+](=O)[O-])o1)c1ccc([N+](=O)[O-])cc1 (stereo not shown)	-65.5
